# CBX7 AlphaScr: CBX7 inhibition, primary AlphaScreen. AlphaScreen His6-CBX7 / biotin-H3K27me3 peptide binding; active compounds read low. normalised signal (fraction of DMSO) (concentration not given with the values). hit rate 1.1% among 66,000; in the data active = normalised signal below about 0.5
# Target sequence (O95931 whole entry, looked up): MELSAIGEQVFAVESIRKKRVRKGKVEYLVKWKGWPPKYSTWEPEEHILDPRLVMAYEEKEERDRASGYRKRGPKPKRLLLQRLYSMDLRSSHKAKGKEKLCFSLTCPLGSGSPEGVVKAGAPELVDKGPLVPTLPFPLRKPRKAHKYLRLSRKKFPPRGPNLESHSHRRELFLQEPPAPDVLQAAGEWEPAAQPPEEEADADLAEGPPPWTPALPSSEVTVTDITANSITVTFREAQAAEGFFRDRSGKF
# An asterisk follows results filed as active. This excerpt belongs to a sample that is enriched for hits.
SMILES,CBX7 AlphaScr
COc1ccccc1-c1c(C)nn2c(NCc3ccc(C)cc3)cc(C)nc12,0.998
COCc1nnc(NC(=O)c2ccc(S(=O)(=O)N(C)C)cc2)o1,0.559
CN(C1CCCCC1)S(=O)(=O)c1ccc(C(=O)Nc2ccccc2-c2nc3ccccc3[nH]2)cc1,0.931
Cc1cc(=O)[nH]c(Nc2nc(C)c3cc(C)c(C)cc3n2)n1,1.19
COc1cc(C(=O)Nc2cc(-c3nc4cccnc4o3)ccc2C)ccc1OCc1ccc(Cl)cc1,1.04
Cc1cccc(OCCn2c(C)nc3ccccc32)c1,1.15
COc1cccc(-c2nnc(NC(=O)c3ccc(S(=O)(=O)N4CCOCC4)cc3)o2)c1,0.701
CCc1nc(C)ccc1OCC(=O)NCCCN(C)C,0.475*
O=C1CC(C(=O)NC2CCCCC2)(c2ccccc2F)N1c1cc(C(F)(F)F)ccc1Cl (centres undefined),1.1
CCC1Oc2ccc(Cl)cc2N(C(C)C(=O)NCC2CCCO2)C1=O (centres undefined),1.04
O=C(CCCN1C(=O)c2cccnc2C1=O)N1CCN(c2ccccc2F)CC1,0.342*
CCc1cccc(C)c1NC(=O)CCCN1C(=O)c2cccnc2C1=O,1.03
COc1ccc(Cl)cc1NC(=O)CC1Oc2ccc(C)cc2NC1=O (centres undefined),1.08
O=C(CSc1nccn1-c1ccc(Cl)cc1)Nc1cccc(C(F)(F)F)c1,0.451*
CCOC(=O)c1oc2ccccc2c1NC(=O)c1ccc(S(=O)(=O)N(C)C2CCCCC2)cc1,1.09
CCOc1ccc(-n2c(-c3ccc(OC)cc3)cc3c2CC(C)(C)CC3=O)cc1,0.398*
COc1cccc(-c2nnc(NC(=O)c3ccc(S(=O)(=O)N4CCCC4)cc3)o2)c1,0.889
COc1ccc(CCNc2oc(COc3ccc(C)cc3)nc2C#N)cc1,0.934
CC(C)(C)c1ccc2c(c1)N(CC(=O)NCc1ccccc1)C(=O)CO2,1
Cc1ccc2n1CCN(c1nc(-c3ccc(Cl)cc3)cs1)C2C (centres undefined),0.991
COc1ccc(CCNC(=O)CCc2c(C)nc3cc(-c4cccc(F)c4)nn3c2C)c(OC)c1,1
O=C(CSc1nccn1-c1ccc(Cl)cc1)Nc1cccc(F)c1,0.704
Cc1cc(=O)n2nc(N3CCC(C(=O)NC4CCN(Cc5ccccc5)CC4)CC3)sc2n1,1.46
CCN(CC)CC#CC(O)(c1ccccc1)C1CCCCC1 (centres undefined),1.01
CCC1CCCCN1S(=O)(=O)c1ccc(C(=O)Nc2nnc(-c3cccc(OC)c3)o2)cc1 (centres undefined),0.914
SMILES,CBX7 AlphaScr
CC(CCc1ccccc1)NC(=O)C1C2C=CC3(CN(Cc4cccs4)C(=O)C13)O2 (centres undefined),1.03
CC(C)c1ccc(CNc2ccc3c(c2)ncn3C(C)(C)C)cc1,0.291*
Cc1ccc2nc(-c3ccccn3)c(Nc3ccccc3)n2c1,0.109*
O=C(NCc1ccc(F)cc1)C1CCC(CNS(=O)(=O)c2cccc3cccnc23)CC1 (centres undefined),1.01
O=C(Nc1nnc(CCc2ccccc2)s1)c1cccc(Cl)c1,1.03
COc1ccc(-n2c(Cc3cc(=O)[nH]c(=O)[nH]3)nnc2SCC(=O)c2ccccc2)cc1,1
CCOC(=O)c1cnc2ccc(OCC)cc2c1Nc1ccc(F)c(Cl)c1,0.397*
O=C(CCCNS(=O)(=O)c1ccc2c(c1)CCC(=O)N2)NCc1ccc(F)cc1,1.03
O=C1CCc2cc(S(=O)(=O)N3CCCC3C(=O)NC3CCCCC3)ccc2N1 (centres undefined),0.954
Cc1ccc(-n2c(-c3ccccc3)cc3c2CC(C)(C)CC3=O)cc1Cl,0.824
COc1ccc(CNc2ccc3c(c2)ncn3C(C)(C)C)cc1,0.553
Cc1nnc(NC(=O)c2ccc(S(=O)(=O)N3CCC(C)CC3)cc2)o1,0.0279*
O=C(CCn1c(=O)[nH]c2ccccc2c1=O)N1CCc2ccccc2C1,1.22
Cc1nc(SCC(=O)Nc2ccc(Br)cn2)n[nH]1,1.08
C=CCNC(=O)Cc1c(C)n(C(=O)c2ccc(Cl)cc2)c2ccc(OC)cc12,0.996
CCOC(=O)c1cnc2ccc(OCC)cc2c1N1CCN(c2ccccc2F)CC1,0.167*
Cn1cc(CC(=O)NCCCN2CCCC2)c2ccccc21,0.96
COc1cccc(-n2ccnc2SCC(=O)Nc2cccc(C(F)(F)F)c2)c1,0.923
O=C(CCCN1C(=O)c2cccnc2C1=O)N1CCN(c2ccccc2)CC1,0.487*
Cc1ccc(S(=O)(=O)NCC(NC(c2ccccc2)c2ccccc2)c2ccccc2)cc1 (centres undefined),0.836
CCCCN(CC)S(=O)(=O)c1ccc(C(=O)Nc2ccccc2-c2nc3ccccc3s2)cc1,1.15
CCc1nnc(NC(=O)c2ccc(S(=O)(=O)N3CCCCCC3)cc2)o1,0.043*
O=C(CS(=O)(=O)c1nc(-c2ccccc2)cn1-c1ccc(Cl)cc1)Nc1ccccc1,0.857
Cc1ccn2c(NC(=O)c3ccc4c(c3)OCO4)c(-c3ccccc3)nc2c1,0.934
Cc1cc(C)cc(NS(=O)(=O)c2ccc3[nH]cc(C(=O)NCc4cccs4)c(=O)c3c2)c1,1.43
SMILES,CBX7 AlphaScr
COc1ccc(C)cc1NC(=O)CCCOc1cc(=O)n(C)c2ccccc12,0.836
Cc1ccc2c(c1)-c1c(cnn1CC(=O)N1CCN(c3ccccc3)CC1)CO2,1.06
COc1cc2c(cc1OC)C(c1ccc(F)c(F)c1)CC(=O)N2 (centres undefined),0.91
Cc1nc(Nc2ccc(F)cc2F)c2c3c(sc2n1)CCCC3,1
O=C1CCc2cc(S(=O)(=O)NC(Cc3ccccc3)C(=O)NC3CCCCCCC3)ccc2N1 (centres undefined),0.999
COc1ccc(/C=C/c2nc(-c3ccc(C)cc3)no2)cc1OC,0.972
CN(C1CCCCC1)S(=O)(=O)c1ccc(C(=O)Nc2nc(-c3ccncc3)cs2)cc1,0.961
Cc1ccc(CCNC(=O)CN2C(=O)CSc3ccc(S(=O)(=O)N4CCCCC4)cc32)cc1,0.966
CCc1cc(-c2nc(-c3ccc(Cl)c(Cl)c3)cs2)ccn1,1.16
CCc1nc2ccccc2c(NC(=O)CN2CCN(C)CC2)c1C,0.0535*
Fc1ccc(-c2[nH]c(-c3cccs3)nc2-c2ccccc2)cc1,0.89
COCc1nnc(NC(=O)c2ccc(S(=O)(=O)N3CCCC(C)C3)cc2)o1 (centres undefined),0.794
CCCCN(CCCC)S(=O)(=O)c1ccc(C(=O)Nc2nnc(CC)o2)cc1,0.0506*
Cc1ccc2nc(-c3ccccn3)c(Nc3ccc(F)cc3)n2c1,0.212*
CCCCNC(=O)c1cc(-c2cccnc2)nc2ccccc12,0.976
COc1ccc(OC)c(Nc2nc(-c3ccccn3)cs2)c1,0.384*
Cc1ccc(Nc2c(-c3cccnc3)nc3ccc(C)cn23)cc1,0.937
CC1CCc2cc(F)ccc2N1C(=O)CCCN1C(=O)c2cccnc2C1=O (centres undefined),0.466*
CCc1nnc(NC(=O)c2ccc(S(=O)(=O)N3CCCc4ccccc43)cc2)o1,0.0473*
Cc1ccc(-c2nnc(Nc3ccc4c(c3)ncn4C)c3ccccc23)cc1,0.582
COCCCNC(=O)c1csc2c1CCCC2,1.06
Cc1ccc2c(c1)c(=O)c(C(=O)c1ccccc1)cn2Cc1ccccc1,0.62
CC(=O)Nc1nc(-c2ccc(Oc3ccccc3)cc2)cs1,0.925
O=C(O)c1c[nH]c2ccc(S(=O)(=O)NCCCN3CCCC3=O)cc2c1=O,0.497*
COc1ccc(NC(=O)c2c(NCc3cccc(OC)c3OC)sc3c2CCCC3)cc1,0.701
COc1ccc(OC)c2[nH]c(=O)c(CCNC(=O)c3ccccc3)cc12,1.06

# Screening results: PubChem, Bradner/Qi Labs at DFCI
